A word on the AC50: it is the concentration giving half of the maximal activity seen.

The record followed here is PubChem BioAssay (EPA / NIEHS).

Activity calls are given as the source filed them. Rule for the calls: active = hit-call score of the fitted dose curve at least 0.9, where 1 is the maximum; inactive = score below 0.9.

Common to all, as to conditions: mRNA level, 48 h; actives raise or lower the signal
Read-out in assay [1]: Apolipoprotein A-V (APOA5) gene, APOA5 (gene 116519)
Nature of the assay: LTEA_HepaRG_APOA5: Life Technologies and Expression Analysis (LTEA) Assay for Apolipoprotein A-V (APOA5) gene using HepaRG (AID 2283474). Summed up:
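APOA5 transcript levels were quantified by qRT-PCR, normalized to three housekeeping genes, after 48 h chemical treatment of HepaRG cells (8 points, 100 uM maximum, half-log steps, 0.5% DMSO). Curves fitted in both directions against vehicle.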

Read-out in assay [2]: Apoptosis regulator Bcl-2 (Homo sapiens) (UniProt P10415)
Nature of the assay: LTEA_HepaRG_BCL2: Life Technologies and Expression Analysis (LTEA) Assay for Bcl-2 gene using HepaRG (AID 2283475). The essentials: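 Differentiated human HepaRG cells in serum-free induction medium exposed 48 h, in duplicate, to 8-point half-log series from 100 uM in 0.5% DMSO. BCL2 mRNA by qRT-PCR (TaqMan/Fluidigm), normalized to ACTB, GAPDH, POLR2A; bidirectional fit against DMSO.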

Read-out in assay [3]: Bcl-2 (BID) gene, BID (gene 637)
Nature of the assay: LTEA_HepaRG_BID: Life Technologies and Expression Analysis (LTEA) Assay for Bcl-2 (BID) gene using HepaRG (AID 2283476). The essentials:
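Gene expression by qRT-PCR in HepaRG cells after 48 h exposure, duplicate wells, eight half-log concentrations topping at 100 uM in 0.5% DMSO. Normalized to ACTB, GAPDH, POLR2A; bidirectional fitting relative to DMSO.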

Read-out in another assay: Caspase-3 (Homo sapiens) (UniProt P42574)
Nature of the assay: LTEA_HepaRG_CASP3: Life Technologies and Expression Analysis (LTEA) Assay for cysteine-aspartic acid protease (CASP3) using HepaRG (AID 2283477). Summed up: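 Expression of CASP3 was quantified by TaqMan qRT-PCR against three housekeeping genes (ACTB, GAPDH, POLR2A), bidirectionally versus 0.5% DMSO. HepaRG cultures received compounds in duplicate, top 100 uM with half-log steps, for 48 h in serum-free induction medium.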

Read-out in assay [4]: Cytochrome P450 (CYP24A1), CYP24A1 (gene 1591)
Description: LTEA_HepaRG_CYP24A1: Life Technologies and Expression Analysis (LTEA) Assay for Cytochrome P450 (CYP24A1) using HepaRG (AID 2283478). The essentials: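 mRNA of CYP24A1 quantified by TaqMan qRT-PCR (ACTB/GAPDH/POLR2A normalization) after 48 h chemical exposure of HepaRG cells, top concentration 100 uM, half-log steps, 0.5% DMSO vehicle, duplicates. Curves fitted bidirectionally against DMSO baseline.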

Read-out in assay [5]: Cytochrome P450 (CYP1A2), CYP1A2 (gene 1544)
Description: LTEA_HepaRG_CYP1A2: Life Technologies and Expression Analysis (LTEA) Assay for Cytochrome P450 (CYP1A2) using HepaRG (AID 2283479). The essentials:
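CYP1A2 transcript measured by TaqMan qRT-PCR against three housekeeping genes after 48-hour chemical exposure of HepaRG cells. Eight-point half-log series topping at 100 uM in 0.5% DMSO, duplicates; gain or loss fitted relative to vehicle.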

Read-out in assay [6]: cysteine-aspartic acid protease (CASP8), CASP8 (gene 841)
Nature of the assay: LTEA_HepaRG_CASP8: Life Technologies and Expression Analysis (LTEA) Assay for cysteine-aspartic acid protease (CASP8) using HepaRG (AID 2283480). Summed up: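 HepaRG, 48 h exposure, duplicate wells; 8 conc, half-log from 100 uM, 0.5% DMSO. Serum-free induction medium. CASP8 mRNA by TaqMan qRT-PCR, norm. ACTB/GAPDH/POLR2A; gain/loss fitted vs DMSO.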

Read-out in assay [7]: Cytochrome P450 (CYP2B6), CYP2B6 (gene 1555)
Nature of the assay: LTEA_HepaRG_CYP2B6: Life Technologies and Expression Analysis (LTEA) Assay for Cytochrome P450 (CYP2B6) using HepaRG (AID 2283481). The essentials:
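CYP2B6 transcript level quantified by qRT-PCR against three housekeeping genes, fitted bidirectionally relative to DMSO. HepaRG cultures received chemicals for 48 h, 8-point half-log series from 100 uM in 0.5% DMSO, duplicate wells, serum-free induction medium.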

Read-out in assay [8]: Cytochrome P450 2C19 (Homo sapiens) (UniProt P33261)
Description: LTEA_HepaRG_CYP2C19: Life Technologies and Expression Analysis (LTEA) Assay for CYP2C19 using HepaRG (AID 2283482). Summed up: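 CYP2C19 transcript levels by qRT-PCR, normalized to three housekeeping genes, in HepaRG cells after 48 h chemical exposure. Eight-point half-log series topping at 100 uM, 0.5% DMSO vehicle. Increases and decreases both fitted against DMSO.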

Read-out in a further assay: CYP2C8 (gene 1558)
Description: LTEA_HepaRG_CYP2C8: Life Technologies and Expression Analysis (LTEA) Assay for CYP2C8 using HepaRG (AID 2283483). Summed up:
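CYP2C8 mRNA induction or loss, by qRT-PCR normalized to ACTB/GAPDH/POLR2A, is read in HepaRG cells after 48 h treatment. Concentrations run from 100 uM down in half-log dilutions, with 0.5% DMSO as vehicle and baseline.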

Read-out in another assay: CYP2C9 (gene 1559)
Nature of the assay: LTEA_HepaRG_CYP2C9: Life Technologies and Expression Analysis (LTEA) Assay for CYP2C9 using HepaRG (AID 2283484). The essentials: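 Cells plated 48 h, switched to serum-free induction medium, then treated in duplicate for 48 h at eight concentrations (max 100 uM, 0.5% DMSO). RNA then analysed by qRT-PCR for CYP2C9; curves fitted in both directions relative to DMSO.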

Read-out in another assay: CYP2E1 (gene 1571)
Nature of the assay: LTEA_HepaRG_CYP2E1: Life Technologies and Expression Analysis (LTEA) Assay for CYP2E1 using HepaRG (AID 2283485). Summed up: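 HepaRG cells, plated 48 h, then exposed 48 h in serum-free induction medium to eight half-log concentrations from 100 uM in 0.5% DMSO, duplicate. CYP2E1 mRNA by qRT-PCR, normalized to ACTB/GAPDH/POLR2A; bidirectional fit versus DMSO.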

Read-out in the next assay: CYP4A11 (gene 1579)
Description: LTEA_HepaRG_CYP4A11: Life Technologies and Expression Analysis (LTEA) Assay for CYP4A11 using HepaRG (AID 2283486). The essentials: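 Readout is CYP4A11 transcript level by qRT-PCR, normalized to three housekeeping genes and fitted bidirectionally against 0.5% DMSO. Human HepaRG cells were treated 48 h, in duplicate, with an 8-point half-log series topping at 100 uM.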

Read-out in assay [9]: Cytochrome P450 3A4 (Homo sapiens) (UniProt P08684)
Nature of the assay: LTEA_HepaRG_CYP3A4: Life Technologies and Expression Analysis (LTEA) Assay for CYP3A4 using HepaRG (AID 2283487). The essentials:
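In a human hepatic line (HepaRG), duplicate wells were treated 48 h with up to 100 uM chemical in half-log dilutions. Endpoint: CYP3A4 mRNA induction or loss relative to 0.5% DMSO vehicle, by qRT-PCR.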

Read-out in assay [10]: DNA damage-inducible transcript 3 (DDIT3), DDIT3 (gene 1649)
Description: LTEA_HepaRG_DDIT3: Life Technologies and Expression Analysis (LTEA) Assay for DNA damage-inducible transcript 3 (DDIT3) using HepaRG (AID 2283488). The essentials:
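HepaRG cells, 48 h after plating, exposed 48 h in serum-free induction medium to 8 half-log concentrations up to 100 uM in 0.5% DMSO, in duplicate. DDIT3 mRNA measured by TaqMan qRT-PCR, normalized to ACTB, GAPDH and POLR2A. Fitted bidirectionally against DMSO.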

Read-out in assay [11]: Pro-epidermal growth factor (Homo sapiens) (UniProt P01133)
Nature of the assay: LTEA_HepaRG_EGF: Life Technologies and Expression Analysis (LTEA) Assay for Epidermal growth factor (EGF) using HepaRG (AID 2283489). The essentials: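 EGF transcript measured by Fluidigm TaqMan qRT-PCR with three housekeeping genes for normalization, 48 h after dosing HepaRG cultures in duplicate (top 100 uM, half-log steps, 0.5% DMSO vehicle). Gain or loss relative to DMSO fitted.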

Read-out in assay [12]: Early growth response protein 1 (EGR1) transcription factor, EGR1 (gene 1958)
Nature of the assay: LTEA_HepaRG_EGR1: Life Technologies and Expression Analysis (LTEA) Assay for Early growth response protein 1 (EGR1) transcription factor using HepaRG (AID 2283490). Summed up:
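Read-out is EGR1 mRNA level by qRT-PCR, normalized to three housekeeping genes and analysed for gain or loss of signal against 0.5% DMSO. Source cells: human HepaRG, treated 48 h at up to 100 uM in half-log dilutions.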

Read-out in assay [13]: Ezrin (EZR), EZR (gene 7430)
Nature of the assay: LTEA_HepaRG_EZR: Life Technologies and Expression Analysis (LTEA) Assay for Ezrin (EZR) using HepaRG (AID 2283491). The essentials:
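Gain or loss of EZR mRNA is scored relative to 0.5% DMSO in human HepaRG cultures treated 48 h with test chemicals in duplicate, eight half-log concentrations from 100 uM.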

Read-out in assay [14]: Cytochrome P450 3A7 (Homo sapiens) (UniProt P24462)
Nature of the assay: LTEA_HepaRG_CYP3A7: Life Technologies and Expression Analysis (LTEA) Assay for CYP3A7 using HepaRG (AID 2283492). The essentials:
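CYP3A7 transcript measured by qRT-PCR (ACTB, GAPDH, POLR2A normalization) after 48 h chemical exposure of HepaRG cells in duplicate. Eight half-log concentrations, maximum 100 uM, 0.5% DMSO vehicle; bidirectional curve fitting against DMSO baseline.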

Read-out in a further assay: BCL2L11 (gene 10018)
Description: LTEA_HepaRG_BCL2L11: Life Technologies and Expression Analysis (LTEA) Assay for Bcl-2 (BCL2L11) gene using HepaRG (AID 2283473). Summed up:
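BCL2L11 transcript levels are measured by Fluidigm qRT-PCR, normalized to three housekeeping genes. HepaRG cultures were plated 48 h, then treated 48 h with test chemical (top 100 uM, half-log, 0.5% DMSO vehicle); curves were fitted bidirectionally against DMSO.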

Sequence of Apoptosis regulator Bcl-2 (Homo sapiens) (P10415 whole entry, looked up): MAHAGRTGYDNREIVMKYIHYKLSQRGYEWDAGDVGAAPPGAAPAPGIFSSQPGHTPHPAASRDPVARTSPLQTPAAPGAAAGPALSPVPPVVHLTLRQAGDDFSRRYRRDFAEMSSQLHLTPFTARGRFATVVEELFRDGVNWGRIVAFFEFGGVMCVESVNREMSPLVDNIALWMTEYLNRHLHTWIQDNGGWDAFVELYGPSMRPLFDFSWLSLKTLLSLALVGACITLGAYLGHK
Sequence of Cytochrome P450 2C19 (Homo sapiens) (P33261 whole entry, looked up): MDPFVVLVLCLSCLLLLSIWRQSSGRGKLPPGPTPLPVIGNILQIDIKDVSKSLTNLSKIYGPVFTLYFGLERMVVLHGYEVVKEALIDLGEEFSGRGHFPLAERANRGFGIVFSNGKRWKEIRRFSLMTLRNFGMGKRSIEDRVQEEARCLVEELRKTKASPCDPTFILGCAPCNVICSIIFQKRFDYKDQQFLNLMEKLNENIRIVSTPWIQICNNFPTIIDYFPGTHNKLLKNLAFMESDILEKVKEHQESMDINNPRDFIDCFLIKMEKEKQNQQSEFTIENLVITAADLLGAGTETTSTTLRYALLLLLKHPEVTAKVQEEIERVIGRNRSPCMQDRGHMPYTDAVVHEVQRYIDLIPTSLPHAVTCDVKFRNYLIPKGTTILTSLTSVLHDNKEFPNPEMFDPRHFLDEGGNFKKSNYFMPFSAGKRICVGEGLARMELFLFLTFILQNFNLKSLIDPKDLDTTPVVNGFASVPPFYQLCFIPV
Sequence of Cytochrome P450 3A7 (Homo sapiens) (P24462 whole entry, looked up): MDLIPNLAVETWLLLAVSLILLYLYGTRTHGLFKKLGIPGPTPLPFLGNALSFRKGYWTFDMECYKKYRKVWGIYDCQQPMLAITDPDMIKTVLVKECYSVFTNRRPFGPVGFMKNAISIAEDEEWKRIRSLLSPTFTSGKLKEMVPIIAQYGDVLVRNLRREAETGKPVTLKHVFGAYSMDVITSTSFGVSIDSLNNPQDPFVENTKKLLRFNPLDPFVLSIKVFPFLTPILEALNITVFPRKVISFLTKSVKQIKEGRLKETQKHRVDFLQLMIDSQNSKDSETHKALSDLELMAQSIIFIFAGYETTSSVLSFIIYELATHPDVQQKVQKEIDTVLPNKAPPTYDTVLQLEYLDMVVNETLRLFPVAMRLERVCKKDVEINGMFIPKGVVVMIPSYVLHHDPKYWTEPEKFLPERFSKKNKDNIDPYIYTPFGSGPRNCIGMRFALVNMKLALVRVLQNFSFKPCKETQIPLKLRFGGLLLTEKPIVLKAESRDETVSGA
Sequence of Caspase-3 (Homo sapiens) (P42574 whole entry, looked up): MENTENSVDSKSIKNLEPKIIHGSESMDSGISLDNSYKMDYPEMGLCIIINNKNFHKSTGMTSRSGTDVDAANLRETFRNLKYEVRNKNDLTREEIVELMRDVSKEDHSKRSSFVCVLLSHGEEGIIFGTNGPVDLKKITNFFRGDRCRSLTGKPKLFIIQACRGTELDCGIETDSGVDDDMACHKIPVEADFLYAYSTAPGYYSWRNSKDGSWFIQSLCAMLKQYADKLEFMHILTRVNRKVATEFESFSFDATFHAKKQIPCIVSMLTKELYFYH
Sequence of Cytochrome P450 3A4 (Homo sapiens) (P08684 whole entry, looked up): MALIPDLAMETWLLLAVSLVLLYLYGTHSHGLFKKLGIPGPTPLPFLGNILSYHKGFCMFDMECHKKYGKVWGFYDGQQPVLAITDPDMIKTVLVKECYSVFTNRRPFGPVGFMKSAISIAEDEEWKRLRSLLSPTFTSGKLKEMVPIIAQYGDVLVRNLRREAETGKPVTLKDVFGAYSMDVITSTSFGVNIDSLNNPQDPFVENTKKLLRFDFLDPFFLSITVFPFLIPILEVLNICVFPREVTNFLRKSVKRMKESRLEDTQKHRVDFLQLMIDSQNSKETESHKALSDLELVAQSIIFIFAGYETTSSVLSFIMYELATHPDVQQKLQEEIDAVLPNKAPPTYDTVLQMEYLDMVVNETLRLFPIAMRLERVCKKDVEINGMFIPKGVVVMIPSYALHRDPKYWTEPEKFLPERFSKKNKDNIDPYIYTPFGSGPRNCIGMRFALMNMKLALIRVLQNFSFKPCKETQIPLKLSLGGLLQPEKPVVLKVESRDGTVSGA

With `COc1ccc(/C=C/S(=O)(=O)NC(=O)c2ccc(C)cc2Cl)cc1`, the result (in assay [1]; in assay [2]; in assay [3]; in the assay with Caspase-3 (Homo sapiens); in assay [4]; in [5]) was inactive. Also, the compound was classed as inactive (in assay [6]; in [8]; in the assay with CYP2C8 (gene 1558); with CYP2C9 (gene 1559); in the assay with CYP4A11 (gene 1579); in assay [9]). In addition, the compound was classed as inactive in [10], in assay [11], in [12] and in [13]. In addition, the AC50 in [7] was 89.8 µM (active); in the assay with CYP2E1 (gene 1571) it was 69.6 µM (active); in assay [14] it was 20.1 µM (active).

Consider `CN(C)c1ccc(Cc2ccc(N(C)C)cc2)cc1`, for which the compound was called inactive (with BCL2L11 (gene 10018); in [2]; in assay [3]; in assay [4]; in assay [6]; in [10]). Moreover, the outcome in assay [11], in assay [12] and in [13] was inactive. Moreover, the AC50 in assay [1] was 76.1 µM (active); in the assay with Caspase-3 (Homo sapiens), 50 µM (active); in assay [5], 13 µM (active); in assay [7], 1.6 µM (active); in assay [8], 12.5 µM (active); in the assay with CYP2C8 (gene 1558) it was 90.6 µM (active). In addition, the AC50 with CYP2C9 (gene 1559) is 90.8 µM (active); with CYP2E1 (gene 1571), 50 µM (active); with CYP4A11 (gene 1579), 89 µM (active); in assay [9], 2.5 µM (active); in assay [14], 11.6 µM (active).

Take `CC(C)=CCC/C(C)=C/CO`: the compound was classed as inactive (in the assay with BCL2L11 (gene 10018); in [1]; in assay [2]; in assay [3]; in the assay with Caspase-3 (Homo sapiens); in assay [6]). The result in [10], in assay [11], in [12] and in assay [13] was inactive.

For `CC(C)=CCCC(C)CCO` (stereo not drawn), the call (in [1]; in assay [2]; in assay [3]; with Caspase-3 (Homo sapiens); in assay [4]; in [6]) was inactive. Besides, the compound was called inactive (in assay [8]; with CYP2C8 (gene 1558); with CYP2C9 (gene 1559); with CYP2E1 (gene 1571); with CYP4A11 (gene 1579); in assay [9]). In addition, the compound was called inactive in [10], in assay [11], in assay [12], in assay [13] and in [14]. The results for the AC50 in assay [5] and in assay [7] were 50 µM (active) and 11.7 µM (active), respectively.
